Test results taken from PubChem BioAssay (NCATS).
Results filed as inconclusive are left out. A call without a number means that no potency is given here. The source made the active and inactive calls. Calls follow the shape of the dose curve; as a rule, active = well fitted cell-killing curve with a large enough effect; inconclusive = small, poorly fitted or top-dose-only effect, or effect the other way; inactive = no such curve, though single readings can be large or run the other way.

Experiment: Quantitative High-Throughput drug screen in 47 multiple myeloma cell lines against the NCATS MIPE library collection: OPM2_DSMZ cell viability assay (AID 1919872); also: nearly all actives have a fitted effect of over 30% in size
Conditions: OPM2 myeloma viability, CellTiter-Glo ATP luminescence, 48 h; series mostly up to 45.8 µM
Procedure, shortened: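 Myeloma cells (500 per well) were exposed to MIPE 4.0 compounds by pin transfer and incubated 48 hours at 37C, 5% CO2. Viability was read as ATP by CellTiter-Glo luminescence, normalised to DMSO (100%) and media-only (0%) wells.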
Potency is read from the fitted curve at half-maximal effect.

| Compound | Potency |
| --- | --- |
| COCCOC(=O)C1=C(C)NC2=C(C(=O)CC(c3ccccc3OC)C2)C1c1cccc(O)c1 (stereo unspecified) | 16.6 µM (active) |
| CN[C@@H](C)C(=O)N[C@H]1CN(C(=O)CC(C)C)CC[C@H]2CC[C@@H](C(=O)NC(c3ccccc3)c3ccccc3)N2C1=O | inactive |
| COCCCCC(=NOCCN)c1ccc(C(F)(F)F)cc1 | 16.6 µM (active) |
| O=C(OCC#CCSc1nnc(-c2cccc3ccccc23)o1)c1cc2ccccc2s1 | inactive |
| COc1ccc2cc(-c3nc(-c4ccc(S(C)=O)cc4)[nH]c3-c3ccncc3)ccc2c1 (stereo unspecified) | inactive |
| C[C@]12CCC3c4ccc(O)cc4CCC3C1CCC2=O (stereo partly specified) | inactive |
| CC(C)(C(=O)NCC(F)(F)C(F)(F)F)C(=O)N[C@@H]1C(=O)Nc2ccccc2-c2ccccc21 | inactive |
| CC(C)(C)NC(=O)Nc1cccc(Nc2ncc(F)c(NC(C)(C)CO)n2)c1 | 16.6 µM (active) |
| COc1ccc2cccc(CCNC(C)=O)c2c1 | inactive |
| NC1CCC(Nc2nc(Nc3ccc(C(=O)N4CCCCC4)cc3)c3ncn(-c4cccc(F)c4)c3n2)CC1 (stereo unspecified) | inactive |
| CC(C)(C)C(=O)Oc1ccc2c(c1)nc(NC(=O)c1cccc([N+](=O)[O-])c1)n2CCCO | inactive |
| NC(=O)c1cccc(-c2cc(Nc3ccc(OC(F)(F)F)cc3)ncn2)c1 | 16.6 µM (active) |
| CC[C@]1(O)C[C@@H]2CN(CCc3c([nH]c4ccccc34)[C@@](C(=O)OC)(c3cc4c(cc3OC)N(C=O)[C@@H]3C45CCN4CC=C[C@](CC)([C@H]45)[C@@H](OC(C)=O)[C@]3(O)C(=O)OC)C2)C1 (stereo partly specified) | 23.5 µM (active) |
| O=C(O)C(O)Cc1ccc(O)c(O)c1 (stereo unspecified) | 11.8 µM (active) |
| C[C@H](NC(=O)c1sccc1OCc1ccc(Cl)cc1)c1ccccc1 | 18.7 µM (active) |
| CC1(C)S[C@H]2[C@H](NC(=O)[C@@H](N)c3ccc(O)cc3)C(=O)N2[C@@H]1C(=O)O | inactive |
| COc1cccc(-c2cc(=O)c3ccccc3o2)c1N | inactive |
| CC[C@@H]1C=C(C)C[C@H](C)C[C@H](OC)[C@H]2O[C@@](O)(C(=O)C(=O)N3CCCC[C@@H]3C(=O)O[C@H](C(C)=C[C@@H]3CC[C@H](Cl)[C@H](OC)C3)[C@H](C)[C@@H](O)CC1=O)[C@H](C)C[C@H]2OC | inactive |
| CON=C(C(=O)N[C@@H]1C(=O)N2C(C(=O)OCOC(=O)C(C)(C)C)=C(C=Cc3scnc3C)CS[C@H]12)c1csc(N)n1 | inactive |
| CC(C)C(=O)Oc1ccc(CO)cc1[C@H](CCN(C(C)C)C(C)C)c1ccccc1 | inactive |
| COc1ccc(Cc2ccc(NC(N)=O)cc2)cc1-c1cccc(Cl)c1 | inactive |
| Cc1cccc(Nc2nc(-c3ccncc3)cs2)c1 | 10.5 µM (active) |
| CCOC1OC(=O)C[C@H]1NC(=O)[C@@H]1CCCN1C(=O)[C@@H](NC(=O)c1ccc(N)c(Cl)c1)C(C)(C)C (stereo partly specified) | inactive |
| O=C(O)c1cc(O)c2c(c1)C(=O)c1cccc(O)c1C2=O | inactive |
| CC(=Cc1ccccc1)C=C1SC(=S)N(CC(=O)O)C1=O | inactive |
| Nc1ncnc2c1ncn2[C@@H]1O[C@@H](CO)[C@H](O)[C@H]1O | inactive |
